Test results: PubChem BioAssay (NCATS)
“And” between values parts separate entries of the source, which are not always exact repeats. Identical values can stand only once. Results filed as inconclusive are left out. Entries that show only a call come without a potency. The source holds several records for some structures; these can differ, active in one and inactive in another. The source made the active and inactive calls. Calls follow the shape of the dose curve; as a rule, active = well fitted curve in the direction sought with a large enough effect; inconclusive = small, poorly fitted or top-dose-only effect, or another doubt; inactive = no such curve, though single readings can be large; an effect the other way counts as inactive or inconclusive.

Key:
[1] = molecular target: Cytochrome P450 3A7 (Homo sapiens) (UniProt P24462); experiment: Cytochrome P450 family 3 subfamily A member 7 (CYP3A7) small molecule antagonists: luciferase biochemical qHTS assay (AID 1963596); also: nearly all actives have a fitted effect of over 40% in size
Outline: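 P450-Glo luminescent assay: CYP3A7 enzyme converts a proluciferin substrate to luciferin, detected by luciferase reagent; light proportional to activity. Compounds in DMSO preincubated 10 min with enzyme-substrate mix at room temperature, then NADPH regeneration added for 1 h.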

[2] = Viability qHTS for spleen associated tyrosine kinase inhibitor (SYKi) naive MV4-11 cells (AID 1963823); also: nearly all actives have a fitted effect of over 40% in size; also: potency is read from the fitted curve at half-maximal effect
Outline: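 Luminescence from CellTiter-Glo, developed 10 min at room temperature, gave viability of MV4-11 cells never exposed to SYK inhibitor. Cells (500/well) had been incubated with compounds for 72 hr under standard culture conditions.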

[3] = Viability qHTS for spleen associated tyrosine kinase inhibitor (SYKi) drug resistant MV4-11 cells (AID 1963824); also: nearly all actives have a fitted effect of over 35% in size; also: potency is read from the fitted curve at half-maximal effect
Outline: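 SYK inhibitor-resistant MV4-11 AML cells, 500 per well, added to predispensed compounds and incubated 72 hr at 37 C, 5% CO2. Viability measured by CellTiter-Glo luminescence after 10 min at room temperature.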

[4] = Cellular viability qHTS for adrenocortical cancer (ACC) cell line SW-13 (AID 1963989); details: SW-13 ACC cells viability, CellTiter-Glo, 48 h; activity (max response): stronger effect = lower value; also: nearly all actives have a fitted effect of over 65% in size; also: potency is read from the fitted curve at half-maximal effect;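 as to activity (max response): cells grown in serum-free medium with ITS supplement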
Outline: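 Viability was read as CellTiter-Glo luminescence after 48 h compound treatment (up to 46 uM final) of SW-13 cells grown serum-free; titration curves were fit with a four-parameter logistic model to give IC50 and efficacy.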

[5] = Cellular viability qHTS for adrenocortical cancer (ACC) cell line NCI-H295R (AID 1963990); also: nearly all actives have a fitted effect of over 60% in size; also: potency is read from the fitted curve at half-maximal effect
Outline: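 CellTiter-Glo ATP luminescence, read 48 h after compound addition, measured viability of NCI-H295R adrenocortical cells grown serum-free with ITS. Final concentrations spanned up to 46 uM. Data normalized to DMSO and doxorubicin, fitted for IC50 and maximal response.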

Chain of Cytochrome P450 3A7 (Homo sapiens) (P24462 whole entry, looked up): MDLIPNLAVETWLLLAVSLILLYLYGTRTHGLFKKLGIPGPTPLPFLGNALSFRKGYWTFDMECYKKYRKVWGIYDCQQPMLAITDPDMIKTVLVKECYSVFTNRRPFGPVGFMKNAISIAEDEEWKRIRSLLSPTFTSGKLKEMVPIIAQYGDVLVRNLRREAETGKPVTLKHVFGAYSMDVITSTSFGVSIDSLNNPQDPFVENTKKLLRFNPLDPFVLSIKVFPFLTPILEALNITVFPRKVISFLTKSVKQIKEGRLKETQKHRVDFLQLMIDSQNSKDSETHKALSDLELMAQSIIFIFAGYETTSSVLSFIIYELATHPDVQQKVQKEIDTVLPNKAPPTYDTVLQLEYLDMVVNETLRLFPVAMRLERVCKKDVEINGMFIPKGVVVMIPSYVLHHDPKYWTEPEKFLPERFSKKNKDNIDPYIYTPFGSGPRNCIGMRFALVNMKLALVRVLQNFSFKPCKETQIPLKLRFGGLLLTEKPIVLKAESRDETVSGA

SMILES | Potency [1] | Potency [2] | Potency [3] | activity (max response) [4] | Potency [5] | activity change, negative = inhibition [1] | viability (% of control) [2] | viability, % of control [3] | activity change, negative = viability loss [5] | Potency [4]
O=C(O)c1ccccc1OP(=O)(O)O | inactive | inactive | inactive | 16.4% (inactive) | inactive |  |  |  |  | 
O=C(O)c1ccccc1O | inactive | inactive | inactive | 13.2% (inactive) | inactive |  |  |  |  | 
CN(C)CCN1C(=O)c2ccccc2N(C)c2ccccc21 | inactive | inactive | inactive | -13.1% (inactive) | inactive |  |  |  |  | 
N[C@@H](CSSC[C@H](N)C(=O)O)C(=O)O |  |  |  | 5.04% (inactive) |  | 0.172% [at 0.91 µM] (inactive) | 68.4% [at 0.588 µM] (inactive) | 76.8% [at 0.588 µM] (inactive) | -0.603% [at 0.587 µM] (inactive) | 
O=C(O)[C@H](O)[C@@H](O)[C@H](O[C@@H]1O[C@H](CO)[C@H](O)[C@H](O)[C@H]1O)[C@H](O)CO | inactive | inactive | inactive | 9.39% (inactive) | inactive |  |  |  |  | 
CCC1(c2ccccc2)C(=O)NCNC1=O | inactive | inactive | inactive | 8.13% (inactive) and -10.5% (inactive) | inactive |  |  |  |  | 
CCCCCCCCCCCCCC(=O)OC(C)C | inactive | inactive | inactive | 6.54% (inactive) | inactive |  |  |  |  | 
Cn1c(=O)c2[nH]cnc2n(C)c1=O | inactive | inactive | inactive | -5.93% (inactive) and 14.5% (inactive) | inactive |  |  |  |  | 
CC(=O)Nc1ccccc1 | inactive | inactive | inactive | -1.24% (inactive) | inactive |  |  |  |  | 
Cc1cc2c(cc1S(N)(=O)=O)S(=O)(=O)CCC2 | inactive | inactive | inactive | 12.2% (inactive) | inactive |  |  |  |  | 
CC(=O)NCCCCCC(=O)O | inactive | inactive | inactive | -2.94% (inactive) | inactive |  |  |  |  | 
CC(C)CCCC(C)CCCC(C)CCCCC(C)CCCC(C)CCCC(C)C (stereo not given) | inactive | inactive | inactive | 6.76% (inactive) | inactive |  |  |  |  | 
NC(=Nc1ccccc1)Nc1ccccc1 | inactive | 38.6 µM (active) and inactive | 34.4 µM (active) | -1.07% (inactive) | inactive |  |  |  |  | 
CC(C(=O)O)c1ccc2c(c1)Cc1cccnc1O2 (stereo not given) | inactive | inactive | inactive | -0.725% (inactive) | inactive |  |  |  |  | 
O=C1CC(c2ccc(Cl)cc2)CC(=O)N1 | inactive | inactive | inactive | 13.6% (inactive) | inactive |  |  |  |  | 
O=Cc1ccccc1C=O | inactive | inactive | inactive | 0.792% (inactive) | inactive |  |  |  |  | 

SMILES | Potency [1] | Potency [2] | Potency [3] | activity (max response) [4] | Potency [5] | activity change, negative = inhibition [1] | viability (% of control) [2] | viability, % of control [3] | activity change, negative = viability loss [5] | Potency [4]
Cc1cccc(C)c1NC(=O)CC12CCCN1CCC2 | inactive | inactive | inactive | 1.71% (inactive) | inactive |  |  |  |  | 
COc1cc(S(N)(=O)=O)cc(C(=O)O)c1OC | inactive | inactive | inactive | 10.1% (inactive) | inactive |  |  |  |  | 
O=C(NCCN1CCOCC1)c1ccc(Cl)cc1 | inactive | inactive | inactive | 1.07% (inactive) | inactive |  |  |  |  | 
CCN(CC)CCNC(=O)COc1ccc(Cl)cc1 | inactive | inactive | inactive | 6.48% (inactive) | inactive |  |  |  |  | 
CCn1cc(C(=O)O)c(=O)c2cc3c(cc21)OCO3 | inactive | inactive | inactive | -2.41% (inactive) | inactive |  |  |  |  | 
CC(C)Cn1cnc2c1c(=O)n(C)c(=O)n2C | inactive | inactive | inactive | -11.6% (inactive) | inactive |  |  |  |  | 
Cc1cccc(-c2nn3c(c2-c2ccnc4ccc(C(N)=O)cc24)CCC3)n1 | inactive | inactive | inactive | 14.6% (inactive) | inactive |  |  |  |  | 
CCOC(=O)C(O)c1ccccc1 (stereo not given) | inactive | inactive | inactive | 4.7% (inactive) | inactive |  |  |  |  | 
CNCc1ccc(C)c(NC(=O)c2ccc(Nc3nc(-c4ccccc4)c4ccccc4n3)cc2)c1 | inactive | 7.42 µM (active) | 7.42 µM (active) |  | 6.31 µM (active) |  |  |  |  | 28.2 µM (active)
CCCCCOC(=O)Nc1nc(=O)n([C@@H]2O[C@H](C)[C@@H](O)[C@H]2O)cc1F | inactive | inactive | inactive | 14.3% (inactive) and 14.2% (inactive) | inactive |  |  |  |  | 
CCN1CCN(c2cc3c(cc2F)c(=O)c(C(=O)O)cn3C2CC2)CC1 | inactive | inactive | inactive | 2.41% (inactive) | inactive |  |  |  |  | 
CCCCCCCC(=O)[O-].CCCCCCCC(=O)[O-].[Zn+2] | inactive | inactive | inactive | 2.96% (inactive) | inactive |  |  |  |  | 
CC(C)=CCC/C(C)=C/CC/C(C)=C/CCC(=O)OC/C=C(\C)CCC=C(C)C | inactive | inactive | inactive | 14.2% (inactive) | inactive |  |  |  |  | 
CCNC(=O)/C=C/c1cccc(Br)c1 | inactive | inactive | inactive | -10.3% (inactive) | inactive |  |  |  |  | 
Cc1c(C(=O)NCCO)[n+](=O)c2ccccc2n1[O-] | inactive | inactive | inactive | 7.59% (inactive) | inactive |  |  |  |  | 
